Source: PubChem (National Center for Advancing Translational Sciences (NCATS))
Most compounds without a hit are left out; they make up all but 2.5% or so of the library.
HTT promoter inh: HTT promoter inhibition | HEK293 HTT promoter firefly luciferase reporter, 24 h | Potency, µM (titrated, usually from 57.5 µM), inactives show at the highest dose activity change, negative = inhibition, most hits filed as inhibitors | hit rate 0.93% among 48,000; note: potency is the fitted concentration of half-maximal effect; nearly all actives have a fitted effect of over 50% in size
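Luminescence was read after Dual-Glo reagent and a 10 min room-temperature incubation. Values were normalized to vehicle (0% activity) and zero RLU (-100% activity). Reporter HEK293 cells had been exposed to compounds (up to 57.5 uM final) for 24 h.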
HTT-AS act: activators of huntingtin-antisense promoter activity; HEK293 HTT-AS promoter firefly luciferase reporter, 24 h; response scale: percent change from vehicle, -100% = no light; Potency, µM (titrated, usually from 57.5 µM), without a hit: top-dose activity change, positive = activation, hits mostly activators; hit rate 0.24% among 48,000; note: potency is the fitted concentration of half-maximal effect; nearly all actives have a fitted effect of over 55% in size
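Firefly luciferase readout (Dual-Glo, 10 min RT) after 24 h, 37 °C compound exposure (final up to 57.5 uM) of HEK293 reporter cells cultured 24 h beforehand; PTC124 at 50 uM final as control inhibitor; activity scaled vehicle 0%, zero RLU -100%.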
FH mod: Identification of activators of human fumarate hydratase by quantitative high-throughput screening | Potency, µM (doses to about 79.9 µM), for inactives: at the highest dose activity change, negative = inhibition, most hits filed as inhibitors | FH coupled MDH/diaphorase resazurin fluorescence, 15 min | hit rate 0.22% among 54,000 | AID 1347055, 2019; note: potency is the fitted concentration of half-maximal effect; % is set by controls: 0 for no effect and ±100 for the full control effect; the screen sought activators but most active calls are inhibition curves; nearly all actives have a fitted effect of over 45% in size
GALK inh: inhibits human galactokinase; AID 1347072; 44,000 tested, under 10 active; recombinant GALK, Kinase-Glo ATP luminescence, 1 h; P51570; Potency, µM (doses to about 57.5 µM), for inactives: at the top dose activity, negative = inhibition, most hits filed as inhibitors;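 note: plate controls were full GALK reaction for no effect and reaction lacking GALK for full effect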
Target sequence (P51570 whole entry, looked up): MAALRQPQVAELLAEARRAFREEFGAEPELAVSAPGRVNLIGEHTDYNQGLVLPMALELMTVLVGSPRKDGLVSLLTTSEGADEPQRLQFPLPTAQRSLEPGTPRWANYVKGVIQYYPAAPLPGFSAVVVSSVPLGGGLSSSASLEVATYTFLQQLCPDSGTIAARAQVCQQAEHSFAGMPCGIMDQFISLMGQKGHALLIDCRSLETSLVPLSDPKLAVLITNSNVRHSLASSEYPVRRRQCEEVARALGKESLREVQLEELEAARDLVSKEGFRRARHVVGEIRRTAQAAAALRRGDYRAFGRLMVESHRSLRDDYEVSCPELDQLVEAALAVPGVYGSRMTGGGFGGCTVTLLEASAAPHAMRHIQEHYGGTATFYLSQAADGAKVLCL
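Luminescent ATP-depletion readout (Kinase-Glo Plus) after 1 h room-temperature incubation of human GALK (5 nM) with galactose 100 µM and ATP 35 µM, pH 8.0 HEPES/Mg2+ buffer; compounds tested in qHTS format.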
NTMT1 inhibitor: NTMT1 methyltransferase inhibition | NTMT1 MTase-Glo SAH luminescence, purified enzyme | Potency, µM (top dose mostly 114 µM), for inactives: at the highest dose activity change, negative = inhibition, hits mostly inhibitors | hit rate 2.5% among 59,000 | AID 1645870;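 note: potency is the fitted concentration of half-maximal effect; plate controls were DMSO vehicle for no effect and no enzyme for full effect; nearly all actives have a fitted effect of over 65% in size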
Target sequence (Q9BV86 whole entry, looked up): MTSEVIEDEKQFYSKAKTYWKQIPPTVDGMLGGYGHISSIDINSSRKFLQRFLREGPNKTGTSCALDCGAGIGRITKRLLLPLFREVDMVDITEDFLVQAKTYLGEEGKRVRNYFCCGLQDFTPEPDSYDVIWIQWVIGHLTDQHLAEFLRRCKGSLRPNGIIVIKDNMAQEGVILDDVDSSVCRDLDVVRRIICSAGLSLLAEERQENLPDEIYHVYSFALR
* hit, by the source's call; ? = inconclusive; . = not tested or not shown; ! = repeats disagree; [ ] = another dose, or the depositor's remark. Calls come from the whole dose curve; as a rule, active = well fitted curve in the direction sought with a large enough effect; inconclusive = small, poorly fitted or top-dose-only effect, or another doubt; inactive = no such curve, though single readings can be large; an effect the other way counts as inactive or inconclusive.

SMILES	HTT promoter inh	HTT-AS act	FH mod	GALK inh	NTMT1 inhibitor
O=C(NCCc1nc2ccccc2n1CCCc1ccccc1)C1CCCCC1	.	.	.	.	-2%
Oc1cccc(Nc2cc(-c3ccccc3)ncn2)c1	49%	?	-4%	0%	40µM*
Cc1ccc(S(=O)(=O)N(C)c2ccccc2C(=O)Nc2nc(-c3ccccc3)cs2)cc1	.	.	.	.	2%[57.5 µM]
O=C(Nc1ccc(F)cc1)c1ncn(-c2ccccc2)n1	36%	?	6%	3%	-15%
CC(C)c1ccc(C2Sc3ccccc3NC3=C2C(=O)c2ccccc23)cc1 (stereo unspecified)	13µM*	-80%	?	0%	1%
CN(C(=O)Nc1cn(C)c(=O)c2ccccc12)c1ccccc1	-16%	-23%	35µM*[activator]	-2%	-3%
O=C(Nc1nnc(-c2cccs2)o1)c1ccc(Cl)cc1	.	.	.	.	7%
CN1CCC(c2c(O)cc(O)c3c(=O)cc(-c4ccccc4Cl)oc23)C(O)C1 (stereo unspecified)	.	.	3%	.	35µM*
N#Cc1ccc(-c2nc(NCc3ccc(-c4ccnc(C(F)(F)F)c4)cc3)c3ccccc3n2)cc1	.	.	.	.	8%
Cc1ccc(NC(=O)CCc2c(C)nc3cc(-c4ccccc4)nn3c2C)cc1F	2µM*	-71%	-8%	0%	-19%
CCCCOc1ccc(CNC(=O)c2cc3n(n2)CCCN(Cc2ccc(C)cc2)C3=O)cc1	25µM*	-23%	4%	-4%	4%
O=c1cc(-c2ccccc2)oc2c(O)c(O)ccc12	.	.	16µM*	.	.
Cc1csc2c(N[C@@H](C)CN3CCN(S(=O)(=O)c4ccc(Cl)c(Cl)c4)CC3)ncnc12	.	.	-11%	.	2%[57.5 µM]
O=C(O)c1ccc(Nc2nc3ccccc3n3cnnc23)cc1	28%	?	?	6%	13µM*
COC(=O)c1c(SC)nc2ccccc2c1OCc1ccc(C)cc1C	?	-26%	35µM*	1%	-2%
COc1ccccc1N1CCN(C(=O)CN2C(=O)COc3ccc(S(=O)(=O)N4CCC(C)CC4)cc32)CC1	-3%	-19%	-7%	-1%	-14%
COc1cccc(N2CCN(C(=O)c3ccc(NC(=O)c4nsc5ccccc45)cc3)CC2)c1	14µM*	-71%	-21%	-9%	-13%
O=C(Nc1cccc(Cl)c1)C(Cc1ccccc1)n1cccc1 (stereo unspecified)	-20%	-26%	?	-3%	7%
COc1ccc(C2CC(=O)N(CC(=O)Nc3ccc(C(F)(F)F)cc3)c3ccccc3S2)cc1 (stereo unspecified)	-23%	-24%	-28%	4%	1%
COC(=O)[C@@H](NC(=O)[C@H](CC(C)C)NC(=O)N(Cc1ccccc1)C[C@@H](O)[C@H](Cc1ccccc1)NC(=O)OC(C)(C)C)C(C)C	.	.	-10%[13.5 µM]	.	9%[12.6 µM]
CCc1ccc2oc(NC3=NC(c4[nH]ncc4Cl)C4=C(CCCC4=O)N3)nc2c1 (stereo unspecified)	.	.	.	.	-2%
CCc1ccc(CN(Cc2cn[nH]c2-c2ccc(OC)cc2)C(=O)Nc2ccc(Br)cc2)cc1	14µM*	-58%	-27%	0%	3%
O=C(Nc1ccc(F)cc1F)N1CCN(c2ccc(Cl)c(Cl)c2)CC1	?	-28%	-25%	-2%	1%
CCOc1ccc(CNS(=O)(=O)c2ccc(-c3coc(C)n3)cc2)cc1	?	-27%	3%	1%	5%
COc1cccc2cc(-c3nnc(Nc4c(F)cccc4F)s3)c(=O)oc12	79%	1µM*	5%	2%	-2%
SMILES	HTT promoter inh	HTT-AS act	FH mod	GALK inh	NTMT1 inhibitor
Cc1ccc(-n2cnc3cc(C(=O)N4CCCCC4)ccc32)cc1	.	.	.	.	2%
COc1cc2ccccc2cc1C(=O)Nc1cc(-c2nc3ccccc3o2)ccc1C	17%	14%	-14%	2%	-6%
Fc1cccc(CSc2nc3ncc(Br)cc3[nH]2)c1	.	.	.	.	-9%
Cc1ccc(OCCn2c(CCNC(=O)/C=C/c3cccc(Br)c3)nc3ccccc32)cc1	.	.	.	.	-2%
Cc1ccc(CNC(=O)Nc2cc(C(=O)NCc3ccc(C(C)C)cc3)ccc2N2CCCC2)cc1	?	-13%	-16%	-1%	0%
O=C(CSc1ncc(S(=O)(=O)c2ccc(Cl)cc2)c(=O)[nH]1)Nc1cccc(C(F)(F)F)c1	-4%	-2%	-27%	3%	?
Cc1ccccc1CN1C(=O)C(O)(CC(=O)c2cccc(Br)c2)c2ccccc21 (stereo unspecified)	?	-29%	32µM*	1%	0%
c1ccc(CNc2nc(NCc3ccccc3)c3ccccc3n2)cc1	?	-67%	0%[53.3 µM]	.	45µM*!
O=C(CNS(=O)(=O)c1cccs1)N1CCN(c2cccc(C(F)(F)F)c2)CC1	?	-27%	-9%	6%	-4%
O=C(Nc1ccc(Oc2ccccc2)cc1)c1ccc(F)c(S(=O)(=O)N2CCN(c3ccccc3F)CC2)c1	2µM*	-44%	-7%	2%	4%
CN1C(=O)[C@@H](NC(=O)c2cc(Cc3ccccc3)on2)COc2ccccc21	.	.	.	.	6%
COc1cc(OC)cc(C(=O)Nc2ccc3c(c2)OCCO3)c1	51%	?	-7%	3%	32µM*
CC(C)Oc1ccc(CCNC(=O)c2cc3sccc3n2Cc2ccccc2)cc1OC(C)C	.	.	.	.	17%
O=c1oc2ccccc2n1CCCOc1ccccc1Cl	22%	7.9µM*	-1%	-2%	1%
Cc1ncc(CCCN(C)C)cc1Nc1ncc2c(n1)-c1ccc(C(F)(F)F)cc1NC(=S)C2	.	.	23%	.	32µM*
